Assay results reported in the supplement of paper PMC10849652.
Of roughly 8,800 targets only a part is listed; those with a hit were picked by preference. About 0.5% of all pairs of compound and target were hits.

What was measured:
Experiment in all cases: log2 fold change, soluble protein after heating vs DMSO (PISA); higher = thermal stabilisation; K562 lysate, 10 uM; active = over 0.2 and 3.5 SD of the protein, either way, in both replicates (recomputed)
vemurafenib = compound: CCCS(=O)(=O)Nc1ccc(F)c(C(=O)c2c[nH]c3ncc(-c4ccc(Cl)cc4)cc23)c1F [vemurafenib]
Procedure, shortened: (§1)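 K562 pellets were dounce-homogenised in PBS pH 7.4 containing 1 mM MgCl2, and the crude extract, at 1 mg/mL protein, was exposed to 10 μM compound for 30 min. Aliquots were heated for 3 min across 48°C-58°C, pooled, brought to 0.5% NP-40 at 4°C and spun at 21,000xg for 90 min, with the supernatant taken as soluble protein. TMTpro 16plex LC-MS/MS with equalised channel sums quantified that protein. Values are log-two fold changes in thermal stability relative to solvent controls, taken from duplicates.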

[1] = compound: CCCS(=O)(=O)Nc1ccc(F)c(C(=O)c2c[nH]c3ncc(Cl)cc23)c1F
Procedure, shortened: as §1

barasertib = compound: CCN(CCCOc1ccc2c(Nc3cc(CC(=O)Nc4cccc(F)c4)[nH]n3)ncnc2c1)CCOP(=O)(O)O [barasertib]
Procedure, shortened: as §1

[2] = compound: CC[C@@H]1C(=O)N(C)c2cnc(Nc3ccc(C(=O)NC4CCN(C)CC4)cc3OC)nc2N1C1CCCC1
Procedure, shortened: as §1

volasertib = compound: CC[C@@H]1C(=O)N(C)c2cnc(Nc3ccc(C(=O)N[C@H]4CC[C@H](N5CCN(CC6CC6)CC5)CC4)cc3OC)nc2N1C(C)C [volasertib]
Procedure, shortened: as §1

[3] = compound: CCn1c(C(=O)N(C2CC2)C2CC2)cc2c3c(ncn3C)c(Nc3cc(C)n(C)n3)nc21
Procedure, shortened: as §1

[4] = compound: CCn1cc(-c2ccnc3[nH]c(-c4cccc(CN(C)C)c4)cc23)c(-c2ccc(NC(=O)N(C)C)cc2)n1
Procedure, shortened: as §1

[5] = compound: CN1CCC(CNc2ccc3ncc(-c4cccc(OC(F)(F)F)c4)n3n2)CC1
Procedure, shortened: as §1

saracatinib = compound: CN1CCN(CCOc2cc(OC3CCOCC3)c3c(Nc4c(Cl)ccc5c4OCO5)ncnc3c2)CC1 [saracatinib]
Procedure, shortened: as §1

sotrastaurin = compound: CN1CCN(c2nc(C3=C(c4c[nH]c5ccccc45)C(=O)NC3=O)c3ccccc3n2)CC1 [sotrastaurin]
Procedure, shortened: as §1

alvocidib = compound: CN1CC[C@H](c2c(O)cc(O)c3c(=O)cc(-c4ccccc4Cl)oc23)[C@H](O)C1 [alvocidib]
Procedure, shortened: as §1

Tubastatin A = compound: CN1CCc2c(c3ccccc3n2Cc2ccc(C(=O)NO)cc2)C1 [Tubastatin A]
Procedure, shortened: as §1

[6] = compound: CNC(=O)C1=CC=CC=C1NC2=NC(=NC=C2Cl)NC3=C(C=C(C=C3)N4CCOCC4)OC
Procedure, shortened: as §1

defactinib = compound: CNC(=O)c1ccc(Nc2ncc(C(F)(F)F)c(NCc3nccnc3N(C)S(C)(=O)=O)n2)cc1 [defactinib]
Procedure, shortened: as §1

[7] = compound: CNc1nc(-c2ccc3c(N)n[nH]c3c2)cc(N2C[C@@H](C(=O)NC3CCCCC3)CC[C@H]2C)n1
Procedure, shortened: as §1

encorafenib = compound: COC(=O)N[C@@H](C)CNc1nccc(-c2cn(C(C)C)nc2-c2cc(Cl)cc(NS(C)(=O)=O)c2F)n1 [encorafenib]
Procedure, shortened: as §1

[8] = compound: COC(=O)[C@H](CCSC)NC(=O)C1=C(C=C(C=C1)NC[C@H](CS)N)C2=CC=CC=C2
Procedure, shortened: as §1

alisertib = compound: COc1cc(Nc2ncc3c(n2)-c2ccc(Cl)cc2C(c2c(F)cccc2OC)=NC3)ccc1C(=O)O [alisertib]
Procedure, shortened: as §1

[9] = compound: COc1cc2nc(-c3cc(F)ccc3O)nc(N[C@@H]3CNC[C@H]3C(C)(C)O)c2cc1OC
Procedure, shortened: as §1

gefitinib = compound: COc1cc2ncnc(Nc3ccc(F)c(Cl)c3)c2cc1OCCCN1CCOCC1 [gefitinib]
Procedure, shortened: as §1

Measured: log2 fold change

GTPBP2 (UniProt Q9BX10)
UniProt Q9BX10, sequence (Q9BX10 whole entry, looked up): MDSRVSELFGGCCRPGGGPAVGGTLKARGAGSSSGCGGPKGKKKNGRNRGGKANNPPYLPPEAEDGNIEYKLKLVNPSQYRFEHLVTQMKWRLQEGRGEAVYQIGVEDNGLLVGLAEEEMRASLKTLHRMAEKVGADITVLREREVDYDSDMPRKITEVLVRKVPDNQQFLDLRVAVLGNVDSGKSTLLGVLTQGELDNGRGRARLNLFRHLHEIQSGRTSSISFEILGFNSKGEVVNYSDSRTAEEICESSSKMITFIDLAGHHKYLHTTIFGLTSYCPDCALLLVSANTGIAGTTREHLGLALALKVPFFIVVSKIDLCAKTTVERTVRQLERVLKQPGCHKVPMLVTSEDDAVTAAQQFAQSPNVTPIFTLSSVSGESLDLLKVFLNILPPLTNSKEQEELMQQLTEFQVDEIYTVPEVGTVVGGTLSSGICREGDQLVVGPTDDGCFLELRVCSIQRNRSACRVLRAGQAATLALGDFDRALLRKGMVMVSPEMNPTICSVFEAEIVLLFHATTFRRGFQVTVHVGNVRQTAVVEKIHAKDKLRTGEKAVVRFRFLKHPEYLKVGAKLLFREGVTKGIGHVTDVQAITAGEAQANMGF
inactive: vemurafenib 0.005 | [1] 0.005 | barasertib 0.034 | [2] -0.03 | volasertib -0.104 | [3] 0.043 | [4] 0.124 | [5] -0.074 | saracatinib 0.047 | sotrastaurin 0.043 | alvocidib -0.001 | Tubastatin A -0.045 | [6] 0.039 | defactinib 0.018 | [7] -0.037 | encorafenib 0.002 | [8] 0.079 | alisertib 0.034 | [9] -0.07 | gefitinib 0.058

HLCS (UniProt P50747)
UniProt P50747, sequence (P50747 whole entry, looked up): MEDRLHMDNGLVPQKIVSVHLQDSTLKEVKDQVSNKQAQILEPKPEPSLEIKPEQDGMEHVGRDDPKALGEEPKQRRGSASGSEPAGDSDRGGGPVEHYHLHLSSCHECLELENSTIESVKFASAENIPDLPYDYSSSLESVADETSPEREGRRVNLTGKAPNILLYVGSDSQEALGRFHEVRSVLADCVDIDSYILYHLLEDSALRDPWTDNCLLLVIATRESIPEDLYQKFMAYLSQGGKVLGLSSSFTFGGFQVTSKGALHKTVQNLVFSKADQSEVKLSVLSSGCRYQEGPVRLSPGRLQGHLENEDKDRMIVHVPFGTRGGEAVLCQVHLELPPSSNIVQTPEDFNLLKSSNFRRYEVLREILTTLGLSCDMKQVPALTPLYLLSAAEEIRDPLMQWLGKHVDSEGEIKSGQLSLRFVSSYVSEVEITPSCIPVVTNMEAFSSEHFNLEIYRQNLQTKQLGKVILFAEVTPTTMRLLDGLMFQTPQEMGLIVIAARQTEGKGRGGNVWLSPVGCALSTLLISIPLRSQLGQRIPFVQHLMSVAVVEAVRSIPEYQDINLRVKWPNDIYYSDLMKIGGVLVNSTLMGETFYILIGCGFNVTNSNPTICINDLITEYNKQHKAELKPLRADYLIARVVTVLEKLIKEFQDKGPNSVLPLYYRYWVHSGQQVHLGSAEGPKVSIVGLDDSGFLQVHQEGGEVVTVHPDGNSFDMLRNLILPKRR
active: [4] 0.293
inactive: vemurafenib -0.002 | [1] 0.034 | barasertib -0.001 | [2] -0.034 | volasertib -0.054 | [3] 0.003 | [5] -0.041 | saracatinib -0.026 | sotrastaurin 0.027 | alvocidib -0.015 | Tubastatin A 0.036 | [6] 0.018 | defactinib 0.017 | [7] 0.025 | encorafenib 0.003 | [8] 0.053 | alisertib -0.01 | [9] 0.038 | gefitinib 0.013

HACE1 (UniProt Q8IYU2)
UniProt Q8IYU2, sequence (Q8IYU2 whole entry, looked up): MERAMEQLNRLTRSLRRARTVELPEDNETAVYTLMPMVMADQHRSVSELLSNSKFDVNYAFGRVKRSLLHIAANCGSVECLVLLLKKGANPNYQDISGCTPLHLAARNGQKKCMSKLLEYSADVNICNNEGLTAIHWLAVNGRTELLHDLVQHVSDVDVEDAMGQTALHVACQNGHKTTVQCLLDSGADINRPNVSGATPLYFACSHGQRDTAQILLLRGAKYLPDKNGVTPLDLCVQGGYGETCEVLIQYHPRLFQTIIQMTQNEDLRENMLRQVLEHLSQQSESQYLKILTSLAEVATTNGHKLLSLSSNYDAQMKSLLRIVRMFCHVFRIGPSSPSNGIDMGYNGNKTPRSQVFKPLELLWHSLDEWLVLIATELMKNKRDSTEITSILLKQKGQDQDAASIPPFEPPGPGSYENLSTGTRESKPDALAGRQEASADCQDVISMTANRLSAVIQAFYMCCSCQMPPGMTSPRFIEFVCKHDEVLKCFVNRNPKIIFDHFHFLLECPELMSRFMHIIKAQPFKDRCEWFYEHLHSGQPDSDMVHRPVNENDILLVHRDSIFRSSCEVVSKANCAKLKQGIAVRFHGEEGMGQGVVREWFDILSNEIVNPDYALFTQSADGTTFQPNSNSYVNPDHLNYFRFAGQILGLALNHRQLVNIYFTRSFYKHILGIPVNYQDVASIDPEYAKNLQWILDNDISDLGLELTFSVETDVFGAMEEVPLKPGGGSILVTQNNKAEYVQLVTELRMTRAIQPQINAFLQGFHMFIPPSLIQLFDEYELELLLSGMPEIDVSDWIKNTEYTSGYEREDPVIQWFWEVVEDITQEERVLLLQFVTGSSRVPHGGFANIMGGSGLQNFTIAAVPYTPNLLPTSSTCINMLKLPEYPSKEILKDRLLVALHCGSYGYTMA
active: [4] -0.657
inactive: vemurafenib 0.066 | [1] 0.07 | barasertib 0.081 | [2] 0.069 | volasertib -0.058 | [3] 0.039 | [5] 0.252 | saracatinib 0.025 | sotrastaurin -0.154 | alvocidib -0.177 | Tubastatin A 0.006 | [6] -0.042 | defactinib -0.06 | [7] 0.278 | encorafenib -0.057 | [8] 0.18 | alisertib 0.061 | [9] 0.045 | gefitinib -0.152

ISOC2 (UniProt Q96AB3)
UniProt Q96AB3, sequence (Q96AB3 whole entry, looked up): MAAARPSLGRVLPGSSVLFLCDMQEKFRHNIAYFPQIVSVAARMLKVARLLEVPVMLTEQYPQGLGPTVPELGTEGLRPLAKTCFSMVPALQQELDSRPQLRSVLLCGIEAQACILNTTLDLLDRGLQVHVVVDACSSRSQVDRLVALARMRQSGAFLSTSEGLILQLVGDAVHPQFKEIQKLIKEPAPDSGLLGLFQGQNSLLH
inactive: vemurafenib 0.048 | [1] 0.033 | barasertib -0.12 | [2] 0.096 | volasertib 0.013 | [3] -0.043 | [4] 0.02 | [5] -0.08 | saracatinib -0.047 | sotrastaurin 0.002 | alvocidib 0.004 | Tubastatin A -0.017 | [6] 0.076 | defactinib 0.121 | [7] -0.024 | encorafenib 0.014 | [8] 0.122 | alisertib 0.022 | [9] 0.043 | gefitinib -0.045

IRF2BP1 (UniProt Q8IU81)
UniProt Q8IU81, sequence (Q8IU81 whole entry, looked up): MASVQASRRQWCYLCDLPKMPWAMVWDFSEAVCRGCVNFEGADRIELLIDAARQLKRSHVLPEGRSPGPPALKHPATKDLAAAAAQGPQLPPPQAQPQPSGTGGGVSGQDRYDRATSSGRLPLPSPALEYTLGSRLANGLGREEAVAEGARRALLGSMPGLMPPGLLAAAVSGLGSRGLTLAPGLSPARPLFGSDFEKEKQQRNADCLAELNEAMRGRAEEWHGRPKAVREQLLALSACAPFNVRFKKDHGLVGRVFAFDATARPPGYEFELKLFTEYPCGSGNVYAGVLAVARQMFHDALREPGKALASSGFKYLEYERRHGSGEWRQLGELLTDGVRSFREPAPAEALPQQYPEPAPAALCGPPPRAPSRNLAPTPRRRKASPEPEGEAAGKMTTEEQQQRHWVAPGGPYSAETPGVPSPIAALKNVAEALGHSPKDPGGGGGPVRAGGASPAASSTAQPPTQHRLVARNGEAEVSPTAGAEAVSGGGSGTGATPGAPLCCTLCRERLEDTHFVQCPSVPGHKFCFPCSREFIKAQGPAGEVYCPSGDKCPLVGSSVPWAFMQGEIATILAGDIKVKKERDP
inactive: vemurafenib 0.015 | [1] 0.023 | barasertib -0.003 | [2] 0.026 | volasertib -0.088 | [3] 0.014 | [4] 0.037 | [5] -0.06 | saracatinib 0 | sotrastaurin 0.01 | alvocidib -0.029 | Tubastatin A -0.047 | [6] 0.095 | defactinib 0.045 | [7] 0.091 | encorafenib 0.025 | [8] 0.117 | alisertib 0.042 | [9] 0.038 | gefitinib -0.003

GTF3C5 isoform 3 (UniProt Q9Y5Q8)
UniProt Q9Y5Q8, sequence (Q9Y5Q8 whole entry, looked up): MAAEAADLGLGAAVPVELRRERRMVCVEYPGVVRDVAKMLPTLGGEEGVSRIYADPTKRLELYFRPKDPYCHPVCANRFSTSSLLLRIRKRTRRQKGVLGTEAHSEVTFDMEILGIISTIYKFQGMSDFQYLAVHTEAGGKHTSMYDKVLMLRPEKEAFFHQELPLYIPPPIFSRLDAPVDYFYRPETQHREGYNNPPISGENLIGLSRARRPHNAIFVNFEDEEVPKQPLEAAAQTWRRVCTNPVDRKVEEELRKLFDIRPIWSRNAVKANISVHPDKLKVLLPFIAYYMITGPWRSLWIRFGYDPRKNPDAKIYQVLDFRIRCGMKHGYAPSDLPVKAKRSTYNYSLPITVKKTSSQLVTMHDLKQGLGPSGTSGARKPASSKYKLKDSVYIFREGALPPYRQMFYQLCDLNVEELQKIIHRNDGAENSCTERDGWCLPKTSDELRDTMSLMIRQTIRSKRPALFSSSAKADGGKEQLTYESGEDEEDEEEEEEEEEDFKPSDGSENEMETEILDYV
inactive: vemurafenib 0.024 | [1] 0.009 | barasertib -0.011 | [2] 0.006 | volasertib -0.018 | [3] 0.051 | [4] -0.025 | [5] 0.017 | saracatinib 0.031 | sotrastaurin -0.033 | alvocidib -0.005 | Tubastatin A -0.166 | [6] 0.029 | defactinib 0.014 | [7] -0.012 | encorafenib 0.01 | [8] 0.153 | alisertib 0.004 | [9] 0.001 | gefitinib -0.004

IGF2BP2 (UniProt Q9Y6M1)
UniProt Q9Y6M1, sequence (Q9Y6M1 whole entry, looked up): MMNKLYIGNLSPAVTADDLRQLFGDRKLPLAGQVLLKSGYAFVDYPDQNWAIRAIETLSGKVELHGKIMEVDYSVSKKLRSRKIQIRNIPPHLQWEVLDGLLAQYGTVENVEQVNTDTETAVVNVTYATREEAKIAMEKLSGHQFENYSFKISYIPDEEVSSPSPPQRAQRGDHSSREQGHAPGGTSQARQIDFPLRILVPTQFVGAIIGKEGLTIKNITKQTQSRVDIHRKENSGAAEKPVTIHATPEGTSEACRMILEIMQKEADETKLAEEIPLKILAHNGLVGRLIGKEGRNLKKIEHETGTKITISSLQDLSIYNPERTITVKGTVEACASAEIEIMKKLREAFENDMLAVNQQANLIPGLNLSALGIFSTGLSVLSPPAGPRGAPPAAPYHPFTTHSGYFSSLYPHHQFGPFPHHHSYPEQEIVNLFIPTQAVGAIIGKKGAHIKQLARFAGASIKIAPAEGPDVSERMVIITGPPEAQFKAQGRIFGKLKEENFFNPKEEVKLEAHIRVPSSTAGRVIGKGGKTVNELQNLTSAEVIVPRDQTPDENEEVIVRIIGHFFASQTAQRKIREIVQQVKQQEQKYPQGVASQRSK
inactive: vemurafenib 0.05 | [1] 0.026 | barasertib -0.005 | [2] -0.1 | volasertib -0.049 | [3] 0.02 | [4] -0.066 | [5] 0.036 | saracatinib 0.014 | sotrastaurin 0.026 | alvocidib 0.016 | Tubastatin A -0.124 | [6] 0.043 | defactinib -0.008 | [7] -0.014 | encorafenib 0.004 | [8] 0.201 | alisertib 0.042 | [9] -0.005 | gefitinib 0.001

ISCA1 isoform 2 (UniProt Q9BUE6)
UniProt Q9BUE6, sequence (Q9BUE6 whole entry, looked up): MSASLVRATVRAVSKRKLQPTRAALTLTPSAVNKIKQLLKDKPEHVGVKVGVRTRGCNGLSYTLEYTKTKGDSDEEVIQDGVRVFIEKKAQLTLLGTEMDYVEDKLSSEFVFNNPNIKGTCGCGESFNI
active: [4] 0.425
inactive: vemurafenib 0.007 | [1] -0.059 | barasertib 0.028 | [2] 0.042 | volasertib 0.03 | [3] -0.051 | [5] -0.21 | saracatinib 0.028 | sotrastaurin 0.021 | alvocidib 0.103 | Tubastatin A 0.023 | [6] 0.037 | defactinib 0.092 | [7] 0.071 | encorafenib -0.034 | [8] -0.003 | alisertib -0.286 | [9] 0.075 | gefitinib -0.025
